# Rows were chosen to be rich in hits. Some 12% of all compounds tested hit in one or more screens of this group.
# BAZ2B inh – BAZ2B (human) inhibition; Potency, µM (series often up to 114 µM), for inactives: top-dose activity change, negative = inhibition, usual class: inhibitors; AlphaScreen BAZ2B-H3K14Ac peptide displacement; 360,000 tested, 4.4% active; AID 504333; Q9UIF8; further: on the % scale 0 is the no-effect control and ±100 the full control effect; nearly all actives have a fitted effect of over 60% in size
#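 BAZ2B (50 nM) with biotin-H3(5-23)K14Ac peptide (50 nM) in PBS pH 7.4, 0.01% Tween-20, preformed 30 min, then compound 30 min at room temperature; top concentration 110uM. AlphaScreen streptavidin donor/nickel chelate acceptor beads (10 ug/mL final), 20 min dark, signal read.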
# JMJD2A Tudor inh – JMJD2A Tudor domain (human) inhibition; AID 504339; Potency, µM (top dose mostly 114 µM), for the others: top-dose activity change, negative = inhibition, usual class: inhibitors; 390,000 tested, 4.4% active; AlphaScreen JMJD2A-Tudor / H3K4me3 peptide binding; further: on the % scale 0 is the no-effect control and ±100 the full control effect; nearly all actives have a fitted effect of over 50% in size
# G9a block – blocks human histone lysine methyltransferase G9a | Potency, µM (series often up to 102 µM), for inactives: top-dose activity, negative = inhibition, hits mostly inhibitors | 350,000 tested, 8.8% active | G9a H3K9 monomethylation, AlphaScreen, 2 h | AID 504332 | Q96KQ7; further: on the % scale 0 is the no-effect control and ±100 the full control effect; nearly all actives have a fitted effect of over 75% in size
#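 AlphaScreen read-out: biotin-H3K9 peptide (500 nM) methylation by 20 nM enzyme with 20 uM SAM, 2 h at room temperature after 15 min compound preincubation; anti-monomethyl H3K9 antibody plus donor/acceptor beads, 10 min dark.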
# Sfp inh – blocks B. subtilis Sfp PPTase activity. Biochemical Sfp PPTase activity, qHTS. Potency, µM, without a hit: largest response in the series, negative = inhibition, hits mostly inhibitors. 310,000 tested, 3.5% active;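 further: the enzyme is Sfp with the accession as filed and its product quenches rhodamine fluorescence; 0% = enzyme reaction without inhibitor and -100% = no enzyme wells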
#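 After 15 min at room temperature with compound, 15 nM Sfp received 5 uM rhodamine-CoA plus 12.5 uM BHQ-2-ybbR (50 mM Hepes pH 7.6, 10 mM MgCl2). Rate came from the fluorescence difference over 30 min, ex 525/em 598 nm.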
# HP1b chromo inh – inhibitors of HP1-beta chromodomain binding to methylated histone tails; AlphaScreen HP1-beta / biotin-H3K9me3 peptide binding; Potency, µM (doses to about 114 µM), without a hit: at the highest dose activity change, negative = inhibition, actives largely listed as inhibitors; 390,000 tested, 0.56% active; AID 540317; further: nearly all actives have a fitted effect of over 70% in size
#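 Compound inhibition of the preformed complex between 50 nM HP1-beta and 50 nM biotinylated H3K9me3 peptide was read by AlphaScreen. Buffer was PBS pH 7.4 with 0.01% Tween-20. Incubations ran 30 min at room temperature, with 10 ug/mL donor/acceptor beads.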
# L3MBTL1 inh – inhibitors of human L3MBTL1. Q9Y468. AlphaScreen L3MBTL1–H3K9me1 peptide binding. Potency, µM (doses to about 57.1 µM), without a hit: at the top dose activity, negative = inhibition, most hits filed as inhibitors. 230,000 tested, 0.66% active; further: on the % scale 0 is the no-effect control and ±100 the full control effect; nearly all actives have a fitted effect of over 60% in size
#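 First, the protein-peptide complex forms for 30 min at room temperature (L3MBTL1 50 nM, biotinylated H3K9me1 peptide 75 nM). Next, compounds are pin-transferred and incubated 30 min. Finally, AlphaScreen beads are added and read after 30 min.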
# Numbers without * were called inactive; ? = inconclusive; / = not tested or not shown; [ ] = dose if it differs, or a comment. The call rests on the fitted dose curve; in most records, active means well fitted curve in the direction sought with a large enough effect; inconclusive means small, poorly fitted or top-dose-only effect, or another doubt; inactive means no such curve, though single readings can be large; an effect the other way counts as inactive or inconclusive. Potency means the concentration at half of the fitted maximal effect.
SMILES,BAZ2B inh,JMJD2A Tudor inh,G9a block,Sfp inh,HP1b chromo inh,L3MBTL1 inh
COc1cc(OC)cc(-c2c(C#Cc3ccsc3)c3cc(-c4ccc(N(C)C)nc4)ccc3n2C)c1,/,-12%,/,/,41%,3%
CCOC(=O)C1(Cc2cccc(OC)c2)CCN(Cc2cccc(OC)c2OC)CC1,-20%,-6%[11.4 µM],0%,10%,25%,-7%
CC(C)C(=O)N1CCN(c2ccccc2NC(=S)NC(=O)/C=C/c2ccco2)CC1,/,-34%,/,/,-11%[57 µM],-4%
CCC(C(=O)Nc1cccc(C#N)c1)n1c(=O)c(-c2ccccc2NC(C)=O)nc2ccccc21 (centres undefined),-12%,-25%,-8%[59 µM],/,3%,/
Cc1cc(C)nc(-n2nc(C)c3c(=O)[nH]c(C(F)(F)F)nc32)n1,-5%,79µM*,-41%[59 µM],-29%,10%,-4%
COc1ccc(CCNC(=O)CCCn2c(=O)c3ccccc3n(Cc3ccccc3)c2=O)cc1OC,-37%,-16%,-37%[59 µM],/,11%,/
COC(=O)c1ccccc1NC(=O)CNc1cc(Cl)ccc1N1CCOCC1,-5%,-25%,45µM*,?,-2%,5%
CCn1c(C(=O)NCc2ccc(F)cc2)cc2oc3ccccc3c21,1%,-33%,1%[59 µM],/,21%,/
O=C(Nc1ccc(Br)cc1)N1CCC(CN2CCCC2)CC1,-6%,-7%,4%[59 µM],/,76%,/
Cn1c(=O)c2nc3ccccc3nc2n(C)c1=O,?,-14%,?,-14%,27%,10%
Cc1ccc(CNC(=O)C(=O)Nc2nccs2)cc1,?,-27%,18µM*,6%,9%,6%
CCn1nc(C)c2c(-c3ccccc3)cc(=O)n(C(C)C(=O)NCCc3ccc(OC)c(OC)c3)c21 (centres undefined),-23%,-27%,3%[59 µM],/,16%,/
CCOC(=O)c1cc(-c2ccc(OC)cc2)n(CCC(=O)NC2CCC(C)CC2)c1C (centres undefined),-20%,?,-49%[59 µM],/,7%,/
CCN1C(=O)CC(c2ccco2)Sc2ccccc21 (centres undefined),?,-27%,50µM*,40µM*,-5%,-2%
COCCCNC(=O)c1ccc(Cn2c(=O)c3ccccc3n(CC(=O)Nc3c(C)cccc3C)c2=O)cc1,-2%,-5%,0%[59 µM],/,31%,/
COc1cccc(C(=O)Nc2ccccc2)c1,12%,1%[57.1 µM],0%[2.33 µM],1%,53%,3%
CCOC(=O)C(C(=O)OCC)C(Nc1ccccc1)c1ccccc1 (centres undefined),2%,-18%,3%[59 µM],-5%,29%,1%
CC(C)(C)C(=O)N1CCN(c2ccc([N+](=O)[O-])cc2-n2cccc2)CC1,?,-28%,-40%,1%,-36%,/
Cc1ccc2c(c1)N(C)/C(=C/c1cccc[n+]1CCO)S2,-1%,?,32µM*,3%,16%,/
Cc1cc(Cl)cc(C)c1OCCn1ccnc1,-37%,-27%,-12%,3%,28%,/
COc1ccc(CNS(=O)(=O)c2ccc3c(c2)C(C)(C)C(=O)N3C)cc1OC,5%,8%,-1%[59 µM],/,17%,/
CC(C)C[C@@H](CC(=O)N[C@@H](CCC(=O)O)CC(=O)O)NC(=O)[C@@H]1CCCC[C@H]1NC(=O)C[C@H](CCCN)NC(=O)C[C@H](CO)NC(=O)[C@@H]1CCCC[C@H]1N,/,/,/,-16%,/,/
CCCCC1(C)NC(=S)N2N1C(=S)NC2(C)CCCC (centres undefined),79µM*,5.6µM*,1.8µM*,56µM*,?,8%
Cc1ccc(OCCCCNC(C)c2ccccc2)c(C)c1 (centres undefined),?,20µM*,11µM*,-13%,2%,6%
Cn1cccc1/C=N/N1CCN(Cc2ccccc2)CC1,50µM*,?,25µM*,-23%,?,-24%
SMILES,BAZ2B inh,JMJD2A Tudor inh,G9a block,Sfp inh,HP1b chromo inh,L3MBTL1 inh
CCCN(Cc1cccs1)C(=O)Nc1cc(C)cc(C)c1,12%,21%,-1%[59 µM],/,71%,/
CCN(CC)S(=O)(=O)c1ccc2c(c1)c(=O)c(C(=O)N1CCN(c3cc(C)ccc3C)CC1)cn2C,/,-24%,-1%[59 µM],/,14%,/
O=C(O)CCc1ccc(-c2ccccc2)n1CC(=O)O,-19%,?,?,-16%,9%,-13%
CC1(C)CSC(=NCCc2ccccc2)N1C(=O)c1ccc(C#N)cc1,?,1%,2.8µM*,?,29%,6%
CC(C)CC(=O)Nc1nnc2n1CCS2,-2%,-24%,?,/,12%[57 µM],/
C[C@@H](C(=O)Nc1nc(-c2ccccn2)cs1)N1C(=O)C2CCCCC2C1=O (some centres undefined),8.9µM*,50µM*,1.4µM*,50µM*,?,/
O=C1C(Cl)=C(N2CCCCC2)C(=O)C(Cl)=C1c1cnc(N2CCCCC2)s1,45µM*,8.9µM*,2.2µM*,18µM*,?,18µM*
CCn1nc(C)c(CN2CCc3c([nH]c4ccccc34)C2c2ccc(F)c(OC)c2)c1C (centres undefined),?,?,50µM*,-5%,-15%,-29%
COc1ccc(OC)c(/C=N/NC(=O)CCN2CCN(C(c3ccccc3)c3ccccc3)CC2)c1,?,?,10µM*,-17%,-17%,-10%
O=C1S/C(=C\c2ccccn2)C(=O)N1Cc1ccccc1F,6%,-20%,18µM*,25%,1%,2%
Cc1cccc(CN2CCC(C(N)=O)CC2)c1,9%,-15%,28%,9%,25%,/
CC(C)(CS)C(=O)N1CCC[C@H]1C(=O)O,/,/,4.5µM*,22µM*,/,/
Cc1ccc(-n2cc(CN3CCN(Cc4nccn4C)CC3)c(-c3cccc(C)c3)n2)cc1,?,?,?,-2%,-4%,-9%
Cc1ccc(OCc2ccc(-c3nc(C#N)c(NCc4cccnc4)o3)o2)cc1,18µM*,20µM*,11µM*,/,?,/
O=C(O)c1cc2ncc(-c3[nH]ncc3[N+](=O)[O-])cn2n1,-21%,79µM*,-47%,10%,-24%,/
COc1ccc(-c2c[n+]3c4n2CCCCC4=C(c2ccccc2)C3)cc1,56µM*,40µM*,14µM*,-28%,-5%,-17%
CC(C)CCCC(C)NC(C)C (centres undefined),/,/,-29%[12.7 µM],12%,/,/
COC(=O)CC1=NN(c2ccccc2)C(=O)/C1=C\c1ccc(OC)cc1,?,-30%,20µM*,8%,-10%,-15%

# Screening data from PubChem BioAssay.
